The full ranking holds about 16,000 sequences; the median of “rpm ratio (pull-down/input)” is about 0.94, and the highest 2% start at about 1.7. The sample as a whole holds a higher share of the highest values than the screen did.
These sequences were tested against T1, MBP-FoxP1dN (Mus musculus, UniProt P58462 326-579) (assay: PD-seq (MBP pull-down with sequencing); 20 mM Tris-HCl pH 7.5, 100 mM NaCl, 1.5 mM MgCl2, 0.4 uM protein, 0.1 uM dsDNA library, 30 min, room temperature, amylose pull-down; high values mean tight binding). Details: protein: recombinant; tags: His6-MBP; chain copies: 2; dsDNA, one strand shown.
T1 sequence: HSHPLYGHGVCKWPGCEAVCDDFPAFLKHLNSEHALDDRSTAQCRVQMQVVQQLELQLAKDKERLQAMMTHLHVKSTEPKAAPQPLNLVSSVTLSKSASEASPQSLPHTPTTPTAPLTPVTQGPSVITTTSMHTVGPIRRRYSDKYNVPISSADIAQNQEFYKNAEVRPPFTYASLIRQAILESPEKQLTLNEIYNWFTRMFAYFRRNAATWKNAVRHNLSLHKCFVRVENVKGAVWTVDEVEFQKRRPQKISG
How it was run: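 In Tris pH 7.5 buffer with NaCl and MgCl2, 0.4 µM His6-MBP-tagged mouse FoxP3 or FoxP1 fragment lacking the N-terminus, from E. coli, met 0.1 µM Klenow-filled double-stranded degenerate DNA library for 30 min at room temperature. Three washes on amylose resin followed capture of the complexes, then proteinase K release of DNA, PCR barcoding and Illumina sequencing. Binding is taken as pooled-replicate reads-per-million enrichment of pull-down relative to input.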
“GATGATTGTTCTCCCAGCTGATGAATTATCTAGATCGAGTAAACAAATTTTCCTAATCTTTCTGTTCAAGCGCCATCTAC” was tested, and the binding signal was 0.863 RPM ratio (pull-down/input). With “GATGATTGTTCTCCCAGCTGATGAATTCAACGCGTCGAGTAAACAAATTTTCCTAATCTTTCTGTTCAAGCGCCATCTAC” the binding signal was 0.959 RPM ratio (pull-down/input). For “GATGATTGTTCTCCCAGCTGATGAATTGTTGCAATCGAGTAAACAAATTTTCCTAATCTTTCTGTTCAAGCGCCATCTAC”, the binding signal was 1.87 RPM ratio (pull-down/input). In the case of “GATGATTGTTCTCCCAGCTGATGAATTTCCTGACTCGAGTAAACAAATTTTCCTAATCTTTCTGTTCAAGCGCCATCTAC”, the binding signal is reported as 0.753 RPM ratio (pull-down/input). In the case of “GATGATTGTTCTCCCAGCTGATGAATTTTTTGTTTCGAGTAAACAAATTTTCCTAATCTTTCTGTTCAAGCGCCATCTAC”, the binding signal is reported as 1.13 RPM ratio (pull-down/input). In the case of “GATGATTGTTCTCCCAGCTGATGAATTGGTGTTGTCGAGTAAACAAATTTTCCTAATCTTTCTGTTCAAGCGCCATCTAC”, the binding signal is reported as 2.78 RPM ratio (pull-down/input). With “GATGATTGTTCTCCCAGCTGATGAATTGATGCACTCGAGTAAACAAATTTTCCTAATCTTTCTGTTCAAGCGCCATCTAC” the binding signal was 1.72 RPM ratio (pull-down/input). For “GATGATTGTTCTCCCAGCTGATGAATTATAATTCTCGAGTAAACAAATTTTCCTAATCTTTCTGTTCAAGCGCCATCTAC”, the binding signal was 0.978 RPM ratio (pull-down/input). In the case of “GATGATTGTTCTCCCAGCTGATGAATTTAATTTGTCGAGTAAACAAATTTTCCTAATCTTTCTGTTCAAGCGCCATCTAC”, the binding signal is reported as 1.25 RPM ratio (pull-down/input). “GATGATTGTTCTCCCAGCTGATGAATTTATTGATTCGAGTAAACAAATTTTCCTAATCTTTCTGTTCAAGCGCCATCTAC” was tested, and the binding signal was 1.86 RPM ratio (pull-down/input). With “GATGATTGTTCTCCCAGCTGATGAATTATGATGGTCGAGTAAACAAATTTTCCTAATCTTTCTGTTCAAGCGCCATCTAC” the binding signal was 1.1 RPM ratio (pull-down/input). “GATGATTGTTCTCCCAGCTGATGAATTAGATCGGTCGAGTAAACAAATTTTCCTAATCTTTCTGTTCAAGCGCCATCTAC” was tested, and the binding signal was 0.789 RPM ratio (pull-down/input). “GATGATTGTTCTCCCAGCTGATGAATTGTTTTGCTCGAGTAAACAAATTTTCCTAATCTTTCTGTTCAAGCGCCATCTAC” was tested, and the binding signal was 1.95 RPM ratio (pull-down/input). “GATGATTGTTCTCCCAGCTGATGAATTACAATAATCGAGTAAACAAATTTTCCTAATCTTTCTGTTCAAGCGCCATCTAC” was tested, and the binding signal was 1.83 RPM ratio (pull-down/input). With “GATGATTGTTCTCCCAGCTGATGAATTGCGGCTATCGAGTAAACAAATTTTCCTAATCTTTCTGTTCAAGCGCCATCTAC” the binding signal was 1.02 RPM ratio (pull-down/input). With “GATGATTGTTCTCCCAGCTGATGAATTTTCATCCTCGAGTAAACAAATTTTCCTAATCTTTCTGTTCAAGCGCCATCTAC” the binding signal was 0.875 RPM ratio (pull-down/input). With “GATGATTGTTCTCCCAGCTGATGAATTAATTGTATCGAGTAAACAAATTTTCCTAATCTTTCTGTTCAAGCGCCATCTAC” the binding signal was 1.44 RPM ratio (pull-down/input). In the case of “GATGATTGTTCTCCCAGCTGATGAATTGATGACCTCGAGTAAACAAATTTTCCTAATCTTTCTGTTCAAGCGCCATCTAC”, the binding signal is reported as 1.02 RPM ratio (pull-down/input). With “GATGATTGTTCTCCCAGCTGATGAATTACAAAAATCGAGTAAACAAATTTTCCTAATCTTTCTGTTCAAGCGCCATCTAC” the binding signal was 1.59 RPM ratio (pull-down/input). “GATGATTGTTCTCCCAGCTGATGAATTTCAGGTATCGAGTAAACAAATTTTCCTAATCTTTCTGTTCAAGCGCCATCTAC” was tested, and the binding signal was 0.919 RPM ratio (pull-down/input). For “GATGATTGTTCTCCCAGCTGATGAATTATGTGAATCGAGTAAACAAATTTTCCTAATCTTTCTGTTCAAGCGCCATCTAC”, the binding signal was 1.14 RPM ratio (pull-down/input). For “GATGATTGTTCTCCCAGCTGATGAATTTGGTTTATCGAGTAAACAAATTTTCCTAATCTTTCTGTTCAAGCGCCATCTAC”, the binding signal was 1.32 RPM ratio (pull-down/input). For “GATGATTGTTCTCCCAGCTGATGAATTCTTTTATTCGAGTAAACAAATTTTCCTAATCTTTCTGTTCAAGCGCCATCTAC”, the binding signal was 1.13 RPM ratio (pull-down/input). For “GATGATTGTTCTCCCAGCTGATGAATTCTGGACATCGAGTAAACAAATTTTCCTAATCTTTCTGTTCAAGCGCCATCTAC”, the binding signal was 0.937 RPM ratio (pull-down/input). With “GATGATTGTTCTCCCAGCTGATGAATTGCCAATTTCGAGTAAACAAATTTTCCTAATCTTTCTGTTCAAGCGCCATCTAC” the binding signal was 1.04 RPM ratio (pull-down/input). “GATGATTGTTCTCCCAGCTGATGAATTTGTATTTTCGAGTAAACAAATTTTCCTAATCTTTCTGTTCAAGCGCCATCTAC” was tested, and the binding signal was 2.62 RPM ratio (pull-down/input). In the case of “GATGATTGTTCTCCCAGCTGATGAATTCGTTGTATCGAGTAAACAAATTTTCCTAATCTTTCTGTTCAAGCGCCATCTAC”, the binding signal is reported as 1.3 RPM ratio (pull-down/input). For “GATGATTGTTCTCCCAGCTGATGAATTCTCTTTATCGAGTAAACAAATTTTCCTAATCTTTCTGTTCAAGCGCCATCTAC”, the binding signal was 0.967 RPM ratio (pull-down/input). “GATGATTGTTCTCCCAGCTGATGAATTTTTTACTTCGAGTAAACAAATTTTCCTAATCTTTCTGTTCAAGCGCCATCTAC” was tested, and the binding signal was 1.05 RPM ratio (pull-down/input). For “GATGATTGTTCTCCCAGCTGATGAATTATTTGTCTCGAGTAAACAAATTTTCCTAATCTTTCTGTTCAAGCGCCATCTAC”, the binding signal was 1.66 RPM ratio (pull-down/input). “GATGATTGTTCTCCCAGCTGATGAATTACTGTTGTCGAGTAAACAAATTTTCCTAATCTTTCTGTTCAAGCGCCATCTAC” was tested, and the binding signal was 2.55 RPM ratio (pull-down/input).
